The results in this text go back to PubChem BioAssay.

Calls of active or inactive are those of the source.

The nature of test [1]: small molecules captured by biotinylated probe aFSTL3 – biochemical, small-molecule microarray, fluorescence 635/667, stem cell growth factor project, primary screen (AID 1064).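 Note: measures binding of the biotinylated anti-FSTL3 antibody to printed compounds.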 Particulars: higher = more signal.
Test [2] is described as follows: binders from COS7 lysate, DM2A8 probe, primary screen, torsin A project, cell lysate, small-molecule microarray, fluorescence 635/667 (AID 1065). To be noted: higher = more signal, COS7 lysate expressing mutant human TOR1A.
The nature of test [3]: small molecules captured by biotinylated probe aFGF2 – biochemical, small-molecule microarray, fluorescence 635/667, stem cell growth factor project, primary screen (AID 1067).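 Note: measures binding of biotinylated aFGF2 protein to printed compounds on slides; z-score merges feature fluorescence and signal-to-noise across triplicate slides.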 Particulars: higher = more signal.
Test [4] can be described thus: small molecules captured by biotinylated probe aFGF10 – biochemical, small-molecule microarray, fluorescence 635/667, stem cell growth factor project, primary screen (AID 1071).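 Note: score merges 667 nm spot intensity and signal to noise from triplicate slides.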 Particulars: higher = more signal.
Test [5] deals with Neurogenic locus notch homolog protein 2 (Homo sapiens) (UniProt Q04721). As to the kind of experiment: small molecules binding Notch2 protein – biochemical, small-molecule microarray, 635 nm fluorescence, stem cell growth factors, primary screen (AID 1073). To be noted: higher = more signal.
The target of test [6] is Pro-neuregulin-1, membrane-bound isoform (Homo sapiens) (UniProt Q02297). Description: small molecules binding neuregulin-1 protein – biochemical, small-molecule microarray, fluorescence 635/667, psychiatric disease protein project, primary screen (AID 1075).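 Note: score combines 667 nm spot fluorescence with signal to noise.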 Particulars: NRG1 binding, 635 nm fluorescence, higher = more signal.
The test system of test [7] is Neuregulin-1 EGF-like domain. As to the kind of experiment: small molecules binding NRG1 EGF domain – biochemical, small-molecule microarray, 635 nm fluorescence, primary screen (AID 1081).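 Note: binding of the protein to compounds printed on small-molecule microarray slides.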 To be noted: higher = more signal.
The nature of test [8]: FRG1 expression reporter modulators in myotubes – cell-based, C2C12 myotubes, firefly/Renilla luciferase, luminescence, FRG1 inhibition for FSHD, primary screen (AID 1084). Particulars: FRG1 promoter luciferase, higher = more signal, called active from +8 up or from −8 down.
A short description of test [9]: small molecules captured by biotinylated probe aFST – biochemical, small-molecule microarray, fluorescence 635/667, stem cell growth factor project, primary screen (AID 1086).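 Note: score merges 667 nm fluorescence with signal-to-noise of each printed compound spot.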 Particulars: higher = more signal.
Test [10] can be described thus: binders of probe aHhip on microarray, primary screen, stem cell growth factor project, biochemical, small-molecule microarray, fluorescence 635/667 (AID 1087).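 Note: score merges spot fluorescence at 667nm with spot signal to noise ratio.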 To be noted: higher = more signal.
Test [11] deals with PRMT1 (protein arginine N-methyltransferase 1). Description: small molecules binding arginine methyltransferase PRMT1 – biochemical, small-molecule microarray, 635 nm fluorescence, primary screen (AID 1088).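 Note: binding of Prmt1 protein to compounds spotted on small-molecule microarray slides.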 To be noted: higher = more signal.
Test [12] is described as follows: growth effects on S. cerevisiae YJM789 – YJM789 clinical isolate, OD600, 24 h, basal, primary screen (AID 1089).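 Note: growth of clinical yeast isolate S. cerevisiae YJM 789 seeded 1000 cells per well; test concentration not given here.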 To be noted: higher = more signal, called active from +8 up or from −8 down.
The nature of test [13]: S. pombe growth modifiers, basal conditions – strain 972, OD600, 24 h, no modulator, primary screen (AID 1090).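 Note: basal condition with compound alone and no growth modifier present; test concentration not given here.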 To be noted: S. pombe 972 growth, higher = more signal, called active from +8 up or from −8 down.
Test [14] is described as follows: budding yeast growth modifiers under rapamycin – strain BY4716, OD600, 96 h, primary screen (AID 1091). Note: test concentration not given here. To be noted: S. cerevisiae BY4716 + rapamycin, higher = more signal, called active from +8 up or from −8 down.
Test [15] deals with Torsin-1A-interacting protein 2 (Homo sapiens) (UniProt Q8NFQ8). Description: small molecules binding lysate-expressed LULL1 – cell lysate, human LULL1 lysate, 635/667 nm fluorescence, primary screen (AID 1092).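 Note: score merges per-feature 667 nm fluorescence with signal-to-noise.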 Particulars: small-molecule microarray, hLULL1 lysate binding, 635 nm fluorescence; higher = more signal.
Test [16] in a line: optical density change of DRC41 E. coli – strain DRC41, OD650, 24 h, E. coli filamentation project, primary screen (AID 1093).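 Note: MC1000 strain lacking acrAB efflux and sulA so SOS filamentation is blocked; test concentration not given here.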 To be noted: E. coli DRC41 growth, higher = more signal, called active from +8 up or from −8 down.
Test [17] in a line: probe aLefty2 binding to arrayed compounds – biochemical, biotinylated probe, 635/667 nm fluorescence, primary screen (AID 1094).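 Note: score merges spot fluorescence near 667 nm with spot signal-to-noise ratio.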 Particulars: small-molecule microarray, higher = more signal.
For test [18], the system named is Noggin (protein binding on small-molecule microarray). As to the kind of experiment: small molecules binding Noggin protein – biochemical, 635/667 nm fluorescence, primary screen (AID 1095).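 Note: score merges 667 nm feature fluorescence with signal to noise over triplicate slides.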 To be noted: 635 nm fluorescence, higher = more signal.
The target in test [19] is Neurogenic locus notch homolog protein 3 (Homo sapiens) (UniProt Q9UM47). As to the kind of experiment: small molecules binding NOTCH3 protein – biochemical, 635/667 nm fluorescence, primary screen (AID 1096). Particulars: small-molecule microarray, 635 nm fluorescence, higher = more signal.
A short description of test [20]: probe aEGFR binding to arrayed compounds – biochemical, biotinylated probe, 635/667 nm fluorescence, primary screen (AID 1097).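 Note: probe is a biotinylated anti-EGFR antibody binding compounds printed on slides; score combines fluorescence near 667 nm and signal to noise of each spot.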 Particulars: small-molecule microarray, higher = more signal.

Neurogenic locus notch homolog protein 2 (Homo sapiens), sequence (Q04721 whole entry, looked up, canonical isoform): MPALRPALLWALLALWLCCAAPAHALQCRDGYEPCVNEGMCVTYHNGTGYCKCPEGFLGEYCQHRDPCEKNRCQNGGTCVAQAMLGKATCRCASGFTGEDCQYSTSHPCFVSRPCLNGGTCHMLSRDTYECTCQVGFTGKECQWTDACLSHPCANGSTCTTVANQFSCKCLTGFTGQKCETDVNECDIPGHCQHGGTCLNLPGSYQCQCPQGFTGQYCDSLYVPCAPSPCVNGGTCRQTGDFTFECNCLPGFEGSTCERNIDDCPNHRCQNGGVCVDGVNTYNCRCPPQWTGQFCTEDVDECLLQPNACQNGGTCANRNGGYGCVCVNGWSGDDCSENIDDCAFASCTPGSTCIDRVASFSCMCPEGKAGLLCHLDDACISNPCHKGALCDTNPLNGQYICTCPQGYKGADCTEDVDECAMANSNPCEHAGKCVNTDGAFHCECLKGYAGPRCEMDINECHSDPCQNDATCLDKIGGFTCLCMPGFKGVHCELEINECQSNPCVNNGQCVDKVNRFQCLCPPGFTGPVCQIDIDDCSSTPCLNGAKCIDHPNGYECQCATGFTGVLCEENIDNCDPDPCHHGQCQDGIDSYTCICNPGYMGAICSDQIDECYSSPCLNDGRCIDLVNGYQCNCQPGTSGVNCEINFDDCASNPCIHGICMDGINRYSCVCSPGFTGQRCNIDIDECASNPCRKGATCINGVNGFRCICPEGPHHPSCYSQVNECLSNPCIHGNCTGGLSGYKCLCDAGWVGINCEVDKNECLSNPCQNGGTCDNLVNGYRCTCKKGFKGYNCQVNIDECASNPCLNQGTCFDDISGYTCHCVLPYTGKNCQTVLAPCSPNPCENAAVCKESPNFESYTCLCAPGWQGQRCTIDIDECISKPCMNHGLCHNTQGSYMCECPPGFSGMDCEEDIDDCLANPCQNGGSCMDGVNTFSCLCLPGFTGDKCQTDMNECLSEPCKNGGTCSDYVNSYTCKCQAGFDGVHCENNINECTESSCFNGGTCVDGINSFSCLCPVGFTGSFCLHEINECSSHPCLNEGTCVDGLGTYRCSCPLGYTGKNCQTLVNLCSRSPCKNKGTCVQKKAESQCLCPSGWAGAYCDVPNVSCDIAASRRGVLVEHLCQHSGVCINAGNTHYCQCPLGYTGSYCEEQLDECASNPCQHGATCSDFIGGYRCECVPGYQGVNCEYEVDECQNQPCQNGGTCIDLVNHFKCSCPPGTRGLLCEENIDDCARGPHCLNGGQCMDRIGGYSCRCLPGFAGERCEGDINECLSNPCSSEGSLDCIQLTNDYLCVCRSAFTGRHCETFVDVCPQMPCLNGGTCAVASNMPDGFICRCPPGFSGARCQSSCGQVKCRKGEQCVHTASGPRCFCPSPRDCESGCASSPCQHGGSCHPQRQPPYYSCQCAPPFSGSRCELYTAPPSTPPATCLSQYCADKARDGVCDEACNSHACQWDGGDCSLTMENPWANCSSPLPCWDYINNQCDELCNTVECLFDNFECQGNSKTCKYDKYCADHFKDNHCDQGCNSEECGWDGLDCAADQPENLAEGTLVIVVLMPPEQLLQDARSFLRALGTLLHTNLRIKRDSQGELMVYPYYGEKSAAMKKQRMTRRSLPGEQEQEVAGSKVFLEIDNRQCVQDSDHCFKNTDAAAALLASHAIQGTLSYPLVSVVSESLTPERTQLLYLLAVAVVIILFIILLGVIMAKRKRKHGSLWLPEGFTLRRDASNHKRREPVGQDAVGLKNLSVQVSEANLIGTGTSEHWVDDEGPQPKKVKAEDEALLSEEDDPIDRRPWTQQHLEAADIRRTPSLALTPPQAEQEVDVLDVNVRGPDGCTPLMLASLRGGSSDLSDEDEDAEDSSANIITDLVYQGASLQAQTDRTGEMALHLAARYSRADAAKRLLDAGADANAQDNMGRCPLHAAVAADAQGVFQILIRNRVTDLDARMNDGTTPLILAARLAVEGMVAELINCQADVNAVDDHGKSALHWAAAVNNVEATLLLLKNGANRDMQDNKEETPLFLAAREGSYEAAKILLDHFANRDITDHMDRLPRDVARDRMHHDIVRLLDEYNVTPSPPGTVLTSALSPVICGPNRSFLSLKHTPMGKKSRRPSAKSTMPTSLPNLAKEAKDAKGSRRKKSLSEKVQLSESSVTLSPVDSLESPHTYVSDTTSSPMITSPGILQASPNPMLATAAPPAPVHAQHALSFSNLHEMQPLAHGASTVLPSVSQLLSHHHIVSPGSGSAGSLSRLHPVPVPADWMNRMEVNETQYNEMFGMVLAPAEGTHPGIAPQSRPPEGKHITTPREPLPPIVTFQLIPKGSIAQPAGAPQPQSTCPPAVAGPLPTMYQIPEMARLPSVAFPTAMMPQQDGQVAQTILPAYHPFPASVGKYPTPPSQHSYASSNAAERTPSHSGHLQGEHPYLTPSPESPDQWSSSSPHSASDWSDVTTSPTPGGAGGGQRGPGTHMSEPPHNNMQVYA
Torsin-1A-interacting protein 2 (Homo sapiens), sequence (Q8NFQ8 whole entry, looked up): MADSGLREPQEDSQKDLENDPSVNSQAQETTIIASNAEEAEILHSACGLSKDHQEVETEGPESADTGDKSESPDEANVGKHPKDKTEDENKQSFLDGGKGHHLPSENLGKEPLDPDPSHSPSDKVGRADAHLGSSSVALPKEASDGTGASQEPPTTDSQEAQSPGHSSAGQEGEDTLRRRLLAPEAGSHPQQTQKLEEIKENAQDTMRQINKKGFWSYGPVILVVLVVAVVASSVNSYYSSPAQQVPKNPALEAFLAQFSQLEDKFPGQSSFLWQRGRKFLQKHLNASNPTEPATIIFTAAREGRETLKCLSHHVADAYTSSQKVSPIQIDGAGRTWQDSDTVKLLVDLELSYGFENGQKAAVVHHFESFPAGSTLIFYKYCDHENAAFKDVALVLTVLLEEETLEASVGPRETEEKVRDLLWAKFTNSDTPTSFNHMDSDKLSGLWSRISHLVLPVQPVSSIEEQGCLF
Pro-neuregulin-1, membrane-bound isoform (Homo sapiens), sequence (Q02297 whole entry, looked up, the tested form may be a part, canonical isoform): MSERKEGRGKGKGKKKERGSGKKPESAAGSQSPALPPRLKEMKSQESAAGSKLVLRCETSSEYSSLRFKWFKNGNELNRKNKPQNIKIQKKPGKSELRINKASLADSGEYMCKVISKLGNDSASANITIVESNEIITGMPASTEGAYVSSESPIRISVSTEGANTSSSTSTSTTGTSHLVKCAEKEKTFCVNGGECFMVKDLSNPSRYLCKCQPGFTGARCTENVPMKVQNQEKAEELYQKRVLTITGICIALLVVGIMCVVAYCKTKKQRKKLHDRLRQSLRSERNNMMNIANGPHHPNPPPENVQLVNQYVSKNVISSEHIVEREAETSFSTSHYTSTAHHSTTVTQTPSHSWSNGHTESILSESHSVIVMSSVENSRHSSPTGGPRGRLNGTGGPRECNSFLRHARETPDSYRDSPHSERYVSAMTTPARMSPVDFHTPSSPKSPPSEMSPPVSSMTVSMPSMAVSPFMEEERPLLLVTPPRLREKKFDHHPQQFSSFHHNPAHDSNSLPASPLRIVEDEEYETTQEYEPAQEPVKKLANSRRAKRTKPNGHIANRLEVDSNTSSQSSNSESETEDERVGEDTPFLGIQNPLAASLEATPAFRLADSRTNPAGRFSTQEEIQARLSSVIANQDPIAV

For `O=C1NC(=O)C2C1C=CC(C(O)c1ccc3c(c1)OCO3)N2Nc1ccccn1` (stereo not given), the composite z-score in test [1] was -0.0049; in test [2] it was 0.0415; in test [3], 0.271; in test [4], 0.204; in test [5] it was 0.994; in test [6] it was 1.91. The composite z-score was determined as 1.16 in [7]; 0.364 in [9]; 0.0274 in test [10]; 0.227 in test [11]; 2.78 in [15]; 0.0787 in [17]. In addition, the results for the composite z-score in test [18], in test [19] and in test [20] were 0.233, 0.552 and -0.0999, respectively. Also, the z-score in test [8] was -0.653 (inactive); in test [12], -0.976 (inactive); in [13], 1.02 (inactive); in test [14], -0.939 (inactive); in [16], -0.541 (inactive).

`COCCOC(=O)N1C(=O)[C@@]2(c3cc(C#Cc4ccc(OC)cc4)ccc31)[C@H](C(=O)NC[C@H](O)c1ccccc1)[C@H]1C(=O)O[C@H](c3ccccc3)[C@H](c3ccccc3)N1[C@@H]2c1ccc(O)cc1`: the composite z-score in [1] is -0.179; in test [2], 0.504; in test [3], 0.0086; in [4] it was 0.589; in test [5], 1.37; in test [6] it was 0.566. The composite z-score in [7] was 1.23; in [9] it was 0.57; in test [10], 0.012; in test [11], 1.54; in test [15], 2.49; in test [17], -0.0159. Moreover, the results for the composite z-score in test [18], in test [19] and in test [20] were 0.793, 1.05 and 0.268, respectively. Also, the z-score was 0.427 (inactive) in [8]; 0.254 (inactive) in test [12]; 1.06 (inactive) in test [13]; 1.08 (inactive) in test [14]; 0.394 (inactive) in test [16].

As for `COc1ccc([Si](C)(C)[C@@H]2[C@@H](CC(=O)N3CCC[C@H]3CO)O[C@]3(C(=O)N(Cc4ccc(N5C(=O)c6cccc7cccc5c67)cc4)c4ccccc43)[C@H]2C)cc1`, the composite z-score is -0.629 in test [1]; 0.847 in [2]; -0.0563 in [3]; 0.995 in test [4]; 0.733 in test [5]; 1.5 in [6]. Moreover, the composite z-score in [7] was 0.976; in test [9] it was 0.622; in test [10] it was -0.216; in test [11], 1.54; in [15], 3.07; in test [17], -0.238. Further, the composite z-score is 1.41 in test [18], 1.08 in [19] and -0.129 in [20]. Besides, the z-score in test [8] is -1.5 (inactive); in test [12], 0.035 (inactive); in test [13] it was 0.378 (inactive); in test [14] it was 0.922 (inactive); in test [16], 1.84 (inactive).

For `COCCCNC(=O)[C@@H]1c2ccccc2C(=O)N(Cc2ccccc2C(F)(F)F)[C@H]1c1ccc(CO)cc1`, the composite z-score was 0.6 in test [1]; 0.054 in [2]; -0.0284 in test [3]; -0.445 in test [4]; -0.356 in [5]; 0.068 in test [6]. Further, the composite z-score in [7] is 1.16; in [9], 0.0584; in test [10] it was -0.0726; in test [11] it was 0.12; in [15] it was 0.73; in test [17], -0.0855. The composite z-score in [18] was -0.789; in test [19], -0.941; in test [20] it was -0.0146. Also, the z-score in test [8] is 0.421 (inactive); in [12], -0.409 (inactive); in [13] it was -0.514 (inactive); in [14] it was -0.368 (inactive); in [16], 0.598 (inactive).

Consider `O=C1C2C=CC(C(O)c3cc(C(F)(F)F)cc(C(F)(F)F)c3)N(Nc3ccc([N+](=O)[O-])cc3)C2C(=O)N1c1ccccc1` (stereo not given), for which the composite z-score in [1] was -0.25; in [2] it was 0.466; in [3] it was 0.0678; in test [4], 0.94; in test [5] it was 1.67; in test [6] it was 1.86. Moreover, the composite z-score in [7] is 1.17; in [9], 0.598; in test [10], -0.166; in test [11] it was 1.54; in test [15], 3.47; in [17] it was -0.0229. In addition, the values for the composite z-score in test [18], in test [19] and in [20] were 0.411, 1.02 and 0.0149, respectively. Moreover, the z-score in test [8] was 0.0404 (inactive); in test [12] it was 0.527 (inactive); in test [13], 1.15 (inactive); in test [14], 33.4 (active); in [16], -1.57 (inactive).
